Common to all, as to details: mRNA level, 48 h; actives raise or lower the signal
Read-out in experiment [1]: Glutamate-cysteine ligase catalytic (GCLC), GCLC (gene 2729)
Description: LTEA_HepaRG_GCLC: Life Technologies and Expression Analysis (LTEA) Assay for Glutamate-cysteine ligase catalytic (GCLC) using HepaRG (AID 2283498). In a few lines:
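Oxidative-stress marker GCLC is measured as mRNA change in human HepaRG liver cells after 48 h chemical treatment in 0.5% DMSO, eight concentrations from 100 uM. Activity is fitted bidirectionally against vehicle.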

Read-out in experiment [2]: growth arrest and DNA damage 45 (GADD45G), GADD45G (gene 10912)
In words: LTEA_HepaRG_GADD45G: Life Technologies and Expression Analysis (LTEA) Assay for growth arrest and DNA damage 45 (GADD45G) using HepaRG (AID 2283499). In a few lines:
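Gain or loss of GADD45G mRNA, quantified by TaqMan qRT-PCR against three housekeeping genes, is fitted in both directions relative to 0.5% DMSO. Human HepaRG cultures receive test chemical for 48 h at up to 100 uM.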

Read-out in experiment [3]: Glutamate-cysteine ligase regulatory (GCLM), GCLM (gene 2730)
Description: LTEA_HepaRG_GCLM: Life Technologies and Expression Analysis (LTEA) Assay for Glutamate-cysteine ligase regulatory (GCLM) using HepaRG (AID 2283500). In a few lines: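 HepaRG, 48 h dosing, 100 uM top, half-log x8, 0.5% DMSO vehicle. Readout: GCLM mRNA by TaqMan qRT-PCR, housekeeping-normalized (ACTB/GAPDH/POLR2A). Curves fit bidirectionally vs DMSO baseline.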

Read-out in experiment [4]: Glutathione S-transferase M3 (GSTM3), GSTM3 (gene 2947)
Description: LTEA_HepaRG_GSTM3: Life Technologies and Expression Analysis (LTEA) Assay for Glutathione S-transferase M3 (GSTM3) using HepaRG (AID 2283501). The procedure, abridged: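 HepaRG, plated 48 h, then serum-free induction medium; test chemical 48 h, duplicate; 100 uM top, half-log x8, 0.5% DMSO. Read-out: GSTM3 mRNA (TaqMan qRT-PCR, Fluidigm array). Bidirectional fit vs DMSO.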

Read-out in experiment [5]: Heat shock 70 kDa protein 1 (HSPA1A), gene 3303
In words: LTEA_HepaRG_HSPA1A: Life Technologies and Expression Analysis (LTEA) Assay for Heat shock 70 kDa protein 1 (HSPA1A) using HepaRG (AID 2283502). In a few lines:
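HepaRG, 48 h exposure, 8-pt half-log CRC from 100 uM in 0.5% DMSO, duplicates. Readout: TaqMan qRT-PCR of HSPA1A mRNA, housekeeping-normalized (ACTB/GAPDH/POLR2A). Bidirectional fit vs 0.5% DMSO baseline.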

Read-out in experiment [6]: Hypoxia-inducible factor 1-alpha (Homo sapiens) (UniProt Q16665)
Description: LTEA_HepaRG_HIF1A: Life Technologies and Expression Analysis (LTEA) Assay for Hypoxia-inducible factor 1 (HIF1A) Trancription factor using HepaRG (AID 2283503). The procedure, abridged:
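Gain- or loss-of-signal HIF1A mRNA changes are fitted against a DMSO baseline. HepaRG cultures receive eight concentrations, highest 100 uM, for 48 h in serum-free induction medium with 0.5% DMSO.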

Read-out in experiment [7]: 3-Hydroxy-3-Methylglutaryl-CoA Synthase 2 (HMGCS2), HMGCS2 (gene 3158)
In words: LTEA_HepaRG_HMGCS2: Life Technologies and Expression Analysis (LTEA) Assay for 3-Hydroxy-3-Methylglutaryl-CoA Synthase 2 (HMGCS2) using HepaRG (AID 2283504). In a few lines:
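HepaRG, plated 48 h then switched to serum-free induction media; cmpd 8-pt, max 100 uM, 1/2-log, 0.5% DMSO, n=2, 48 h. HMGCS2 mRNA by Fluidigm TaqMan qRT-PCR, ACTB/GAPDH/POLR2A norm; bidirectional fit vs DMSO.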

Read-out in another experiment: HGF (gene 3082)
In words: LTEA_HepaRG_HGF: Life Technologies and Expression Analysis (LTEA) Assay for Hepatocyte Growth Facto (HGF) using HepaRG (AID 2283505). In a few lines: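 Read-out is HGF transcript level by qRT-PCR, normalized to three housekeeping genes, fitted bidirectionally against 0.5% DMSO vehicle. Human HepaRG cells received test chemicals for 48 h at up to 100 uM.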

Read-out in experiment [8]: Insulin Like Growth Factor 1 (IGF1), IGF1 (gene 3479)
Description: LTEA_HepaRG_IGF1: Life Technologies and Expression Analysis (LTEA) Assay for Insulin Like Growth Factor 1 (IGF1) using HepaRG (AID 2283506). In a few lines: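 qRT-PCR readout of IGF1 mRNA, normalized to three housekeeping genes, after 48 h chemical exposure of HepaRG cells. Concentrations: 8-point half-log series, top 100 uM, 0.5% DMSO vehicle. Gain or loss fitted against DMSO baseline.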

Read-out in experiment [9]: Intercellular Adhesion Molecule 1 (ICAM1), ICAM1 (gene 3383)
In words: LTEA_HepaRG_ICAM1: Life Technologies and Expression Analysis (LTEA) Assay for Intercellular Adhesion Molecule 1 (ICAM1) using HepaRG (AID 2283507). The procedure, abridged: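 Readout is qRT-PCR mRNA level, normalized to three housekeeping genes and fitted bidirectionally against 0.5% DMSO vehicle. Human HepaRG cultures received compound for 48 h, top concentration 100 uM with half-log dilutions.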

Read-out in experiment [10]: Interleukin 6 (IL6), IL6 (gene 3569)
In words: LTEA_HepaRG_IL6: Life Technologies and Expression Analysis (LTEA) Assay for Interleukin 6 (IL6) using HepaRG (AID 2283509). In a few lines: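 Changes in IL6 mRNA, up or down relative to 0.5% DMSO controls, were derived from concentration-response curves in human HepaRG cells treated for 48 h at up to 100 uM, with ACTB, GAPDH and POLR2A as normalizers.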

Read-out in experiment [11]: Potassium channel subfamily K member 1 (KCNK1), KCNK1 (gene 3775)
Description: LTEA_HepaRG_KCNK1: Life Technologies and Expression Analysis (LTEA) Assay for Potassium channel subfamily K member 1 (KCNK1) using HepaRG (AID 2283511). The procedure, abridged: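 Human HepaRG cultures receive test chemicals for 48 h in 0.5% DMSO, top concentration 100 uM with half-log dilutions. Induction or suppression of KCNK1 mRNA relative to DMSO is derived by bidirectional fitting of qRT-PCR data.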

Read-out in experiment [12]: Keratin 19 (KRT19), KRT19 (gene 3880)
In words: LTEA_HepaRG_KRT19: Life Technologies and Expression Analysis (LTEA) Assay for Keratin 19 (KRT19) using HepaRG (AID 2283512). The procedure, abridged:
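KRT19 transcript levels, measured by Fluidigm qRT-PCR against three housekeeping genes, are fitted for gain or loss of signal relative to DMSO. Human HepaRG cells receive test chemicals (top 100 uM, half-log steps, 0.5% DMSO) for 48 hours.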

Read-out in experiment [13]: JUN Transcription Factor, JUN (gene 3725)
Description: LTEA_HepaRG_JUN: Life Technologies and Expression Analysis (LTEA) Assay for JUN Transcription Factor using HepaRG (AID 2283513). In a few lines: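 HepaRG, 48 h exposure, 8-pt half-log series top 100 uM, 0.5% DMSO, duplicate. JUN mRNA by qRT-PCR (Fluidigm), housekeeping-normalized (ACTB/GAPDH/POLR2A); bidirectional curve fit vs DMSO baseline.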

Read-out in experiment [14]: Lipase C (LIPC), LIPC (gene 3990)
Description: LTEA_HepaRG_LIPC: Life Technologies and Expression Analysis (LTEA) Assay for Lipase C (LIPC) using HepaRG (AID 2283514). The procedure, abridged: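 In this multiplexed gene-expression screen, human HepaRG cultures received test chemicals for 48 h across eight concentrations with 100 uM highest, in duplicate. Values reflect LIPC mRNA induction or suppression versus DMSO vehicle, from normalized qRT-PCR.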

Read-out in experiment [15]: Lipoprotein lipase (LPL), LPL (gene 4023)
Description: LTEA_HepaRG_LPL: Life Technologies and Expression Analysis (LTEA) Assay for Lipoprotein lipase (LPL) using HepaRG (AID 2283515). In a few lines: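 Concentration-response testing used half-log steps from 100 uM in 0.5% DMSO on human HepaRG cells, 48 h, duplicate wells. Phenobarbital 1 mM served as induction control; LPL mRNA was normalized to ACTB, GAPDH, POLR2A.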

Read-out in experiment [16]: matrix metalloproteinase-10 (MMP10), MMP10 (gene 4319)
In words: LTEA_HepaRG_MMP10: Life Technologies and Expression Analysis (LTEA) Assay for matrix metalloproteinase-10 (MMP10) using HepaRG (AID 2283517). In a few lines:
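In differentiated HepaRG cultures kept in 0.5% DMSO, test chemicals act for 48 h over an eight-point range with a top dose of 100 uM. Expression is then quantified by TaqMan RT-PCR against ACTB, GAPDH and POLR2A.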

Read-out in experiment [17]: Interleukin 6 Receptor (IL6R), IL6R (gene 3570)
Description: LTEA_HepaRG_IL6R: Life Technologies and Expression Analysis (LTEA) Assay for Interleukin 6 Receptor (IL6R) using HepaRG (AID 2283510).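 As to AC50: differentiated human HepaRG liver cells in serum-free induction medium.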 In a few lines:
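HepaRG, 48 h exposure, 8-pt half-log series, top 100 uM, 0.5% DMSO vehicle, duplicates. Read-out: TaqMan qRT-PCR of IL6R transcript, housekeeping-gene normalized. Gain or loss fitted relative to DMSO baseline.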

Structures are written as SMILES. Active and inactive are the calls of the source. The calls were made as follows: active = hit-call score of the fitted dose curve at least 0.9, where 1 is the maximum; inactive = score below 0.9.

One may read the AC50 as the midpoint of the concentration-response curve, whichever way the signal moves.

Sequence of Hypoxia-inducible factor 1-alpha (Homo sapiens) (Q16665 whole entry, looked up): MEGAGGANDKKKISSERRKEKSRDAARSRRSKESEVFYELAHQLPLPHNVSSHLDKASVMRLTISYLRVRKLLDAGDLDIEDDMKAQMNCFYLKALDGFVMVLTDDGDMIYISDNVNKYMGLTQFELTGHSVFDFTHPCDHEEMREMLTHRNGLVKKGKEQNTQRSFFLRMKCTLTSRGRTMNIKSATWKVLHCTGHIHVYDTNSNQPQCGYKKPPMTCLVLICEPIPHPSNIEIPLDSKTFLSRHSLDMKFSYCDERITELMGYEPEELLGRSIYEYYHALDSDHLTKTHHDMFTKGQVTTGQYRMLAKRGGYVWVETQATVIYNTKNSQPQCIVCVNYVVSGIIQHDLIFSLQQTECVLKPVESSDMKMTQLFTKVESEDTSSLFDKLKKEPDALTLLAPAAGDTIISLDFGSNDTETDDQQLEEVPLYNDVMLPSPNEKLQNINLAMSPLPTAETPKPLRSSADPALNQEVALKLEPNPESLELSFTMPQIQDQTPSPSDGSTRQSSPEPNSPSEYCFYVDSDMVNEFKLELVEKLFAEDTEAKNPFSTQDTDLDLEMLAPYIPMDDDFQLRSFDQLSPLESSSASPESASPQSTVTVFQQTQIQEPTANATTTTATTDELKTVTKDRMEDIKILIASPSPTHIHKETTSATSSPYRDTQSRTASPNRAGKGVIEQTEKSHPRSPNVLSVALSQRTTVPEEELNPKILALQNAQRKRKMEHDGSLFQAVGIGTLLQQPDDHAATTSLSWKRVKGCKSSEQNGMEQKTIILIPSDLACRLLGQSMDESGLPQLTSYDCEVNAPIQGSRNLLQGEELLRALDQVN

On to `Fc1ccc(Oc2ccnc3cc(Cl)cc(Cl)c23)cc1`, for which the compound was called inactive in experiment [1], in [2], in experiment [3], in experiment [4], in experiment [5] and in [6]. Further, the compound was called inactive (in [7]; with HGF (gene 3082); in experiment [9]; in experiment [11]; in experiment [13]; in [15]). Further, the compound was classed as inactive in [16]. Besides, the AC50 was 50 µM (active) in experiment [8], 77.4 µM (active) in [10], 50 µM (active) in experiment [12] and 78.8 µM (active) in [14].
With `CCCC1COC(Cn2cncn2)(c2ccc(Cl)cc2Cl)O1` (stereo not drawn), the compound was called inactive in [1], in experiment [17], in experiment [11] and in experiment [13]. The AC50 is 35.6 µM (active) in experiment [2]; 50 µM (active) in experiment [3]; 64.5 µM (active) in [4]; 90.5 µM (active) in [5]; 50 µM (active) in experiment [6]; 36.5 µM (active) in experiment [7]. The concentration at half-maximal activity (AC50) was 50 µM (active) in the experiment with HGF (gene 3082); 25.5 µM (active) in experiment [8]; 77.1 µM (active) in [9]; 83.2 µM (active) in experiment [10]; 1.12 µM (active) in experiment [12]; 35.8 µM (active) in experiment [14]. Moreover, the half-maximal activity concentration (AC50) in experiment [15] is 27.8 µM (active); in experiment [16], 77.8 µM (active).
Regarding `CC1=C(C(=O)Nc2ccccc2)SCCO1`, the compound was called inactive (in experiment [1]; in experiment [3]; in [4]; in experiment [5]; in experiment [6]; with HGF (gene 3082)). Moreover, the call in [8], in [9], in experiment [10], in experiment [11], in [13] and in experiment [16] was inactive. The AC50 in experiment [2] was 61.8 µM (active); in experiment [7] it was 71.8 µM (active); in experiment [17], 50 µM (active); in experiment [12] it was 41.7 µM (active); in experiment [14], 39.5 µM (active); in experiment [15], 36.5 µM (active).

The values above are taken from PubChem BioAssay (EPA / NIEHS).
